# From PubChem BioAssay (NCI)
# About 83,000 compounds went through this panel and 20% of them were active in at least one assay; those are over-represented in the sample as a whole.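 Assay: single dose, 48 h. Readout: percent growth (0 = no net growth; negative = cell death). Active: <10.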 Values without a mark were called inactive. Calls of active or inactive are those of the source.
# Key:
# Assay in all cases: NCI-60 one-dose screen, 48 h (100 = growth as untreated, 0 = no growth, -100 = all killed)
# Conditions in all cases: 10 µM unless noted
# [1] = test system: T-47D breast
# [2] = test system: MDA-MB-435 melanoma
# [3] = test system: SW-620 colon
# [4] = test system: MCF7 breast
# [5] = test system: HCT-116 colon
# [6] = test system: HCC-2998 colon
# [7] = test system: KM12 colon
# [8] = test system: BT-549 breast
Structure (SMILES),growth [1],growth [2],growth [3],growth [4],growth [5],growth [6],growth [7],growth [8]
Oc1ccc2cc(Br)ccc2c1-c1c(O)ccc2cc(Br)ccc12,57.9%,63.1%,48.3%,37.1%,33.5%,56.5%,40%,
CC(C)(C)n1cc(-c2ccnc(NCCNS(=O)(=O)c3ccc(F)cc3)c2)c(-c2cccc(O)c2)n1,23.7%,64.7%,11%,28.5%,37.3%,31.2%,36.1%,
CC(C)(C)n1cc(-c2ccnc(NCCNS(=O)(=O)c3ccc(Cl)cc3)c2)c(-c2cccc(O)c2)n1,38%,71.2%,28%,28.2%,45.4%,36.7%,42.5%,
CC(=O)Nc1ccc(S(=O)(=O)n2ccc(-c3ccc4c(c3)CCC(C)(C)O4)n2)cc1,31.1%,67.3%,82.5%,66.2%,29.9%,83.3%,67.4%,
COc1ccc(C(=O)n2nc(/C=C/c3ccc(O)c(OC)c3)cc2/C=C/c2ccc(O)c(OC)c2)cc1,-4.93% (active),-22.5% (active),4.16% (active),-3.07% (active),-0.661% (active),16.4%,6.33% (active),
COc1ccc(-c2cc(-c3ccccc3)nc(SCCCC(=O)NO)n2)cc1OC,2.62% (active),9.02% (active),12.5%,4.19% (active),5.58% (active),34.7%,13.1%,
c1cc(C2=N[C@@H]3c4ccccc4C[C@@H]3O2)nc(C2=N[C@@H]3c4ccccc4C[C@@H]3O2)c1,101%,104%,107%,88.1%,103%,104%,103%,
Cc1ccc(C(=O)NCCCNc2nccc(-n3ccc4cccnc43)n2)cc1,90.6%,104%,109%,103%,93.7%,109%,103%,
C=C1CCC2C(C)(CO)C(O)CCC2(C)C1C/C=C1/C(=O)OCC1Oc1ccccc1C (stereo not given),84.9%,59.3%,17.9%,29.5%,71.4%,125%,78.3%,
COc1ccc(S(=O)(=O)NCCCNc2nccc(-n3ccc4cccnc43)n2)cc1,78.2%,98.4%,113%,98.7%,105%,111%,94.6%,
Cc1ccc(S(=O)(=O)NCCCNc2cc(-c3cn(C(C)(C)C)nc3-c3cccc(O)c3)ccn2)cc1,44.2%,63.1%,19.1%,45.7%,52.5%,50.3%,39.8%,
CCN(CC)CCC(CNc1ccnc2cc(Cl)ccc12)c1ccc(Cl)cc1 (stereo not given),-76% (active),-72.2% (active),-67.8% (active),-70.7% (active),-26.9% (active),-64.8% (active),17.9%,
O=C(NCCNc1nccc(-n2ccc3cccnc32)n1)c1ccc(C(F)(F)F)cc1,102%,99.9%,103%,95.6%,100%,120%,100%,
O=S(=O)(NCCCNc1nccc(-n2ccc3cccnc32)n1)c1ccc(Br)cc1,95.6%,107%,110%,110%,105%,121%,98.3%,
Cn1cnc2c(N3CCN(C(=O)OCc4ccc5c(Cl)cc(Cl)c(O)c5n4)CC3)nc(Cl)nc21,61%,67.5%,85.9%,73%,53.1%,94.1%,56.9%,
COc1ccc(S(=O)(=O)n2ccc(-c3ccc4c(c3)CCC(C)(C)O4)n2)cc1OC,43.7%,79.6%,79.9%,64.3%,61.5%,78.9%,71.4%,
O=[N+]([O-])c1ccc(C(c2ccccc2)c2ccccc2)cc1,109%,99.5%,87.5%,84.9%,70.4%,92%,90.9%,
Cc1ccc(S(=O)(=O)NCCNc2cc(-c3cn(C(C)(C)C)nc3-c3cccc(O)c3)ccn2)cc1,45.1%,78.1%,39.7%,41.6%,62.1%,43%,65.1%,
C=C1CCC2C3(C)COC(C)(C)OC3CCC2(C)C1C/C=C1/C(=O)OCC1Oc1ccccc1OC (stereo not given),54.3%,68.6%,21.4%,30.2%,73.3%,122%,97.9%,
CCCCN(CCCC)C(=O)CC,124%,104%,110%,93.3%,102%,107%,106%,
OCc1ncc(-c2ccccc2)s1,89.8%,108%,106%,102%,89.5%,79.6%,103%,
CC12CCC3C4(C)COC(c5ccccc5Cl)OC4CCC3(C)C1CC(C1=CCOC1=O)O2 (stereo not given),31.1%,54.2%,84.7%,46.6%,40.5%,77.4%,59.9%,
COc1ccc(/C=C2/C(=O)NC(SCC(=O)N3CCN(c4cc5c(cc4F)c(=O)c(C(=O)O)cn5C4CC4)CC3)=NC2N)cc1OC (stereo not given),110%,104%,105%,98%,105%,99.7%,106%,
O=C(NNC(=O)N1c2ccccc2C=Cc2ccccc21)c1ccccc1,102%,103%,107%,95.6%,103%,114%,105%,
CC12CCC3C4(C)COC(c5ccco5)OC4CCC3(C)C1CC(C1=CCOC1=O)O2 (stereo not given),101%,103%,107%,98.9%,104%,105%,103%,
CC(C)(C)N1CCC1C(N)=O (stereo not given),99.5%,103%,97.7%,104%,77.4%,47%,99.2%,

Structure (SMILES),growth [1],growth [2],growth [3],growth [4],growth [5],growth [6],growth [7],growth [8]
N=c1ccc2nc3ccc(N)cc3sc-2c1,5.98% (active),-56.6% (active),31.7%,14.6%,1.01% (active),53.2%,18.1%,
CC(C)(C)n1cc(-c2ccnc(NCCCNS(=O)(=O)c3ccc(Br)cc3)c2)c(-c2cccc(O)c2)n1,29.9%,39%,7.75% (active),7.27% (active),22.6%,-56.1% (active),1.78% (active),
C=C1CCC2C(C)(CO)C(O)CCC2(C)C1C/C=C1/C(=O)OCC1O/C=C/c1ccccc1 (stereo not given),33.4%,75.8%,5.82% (active),32.6%,58.5%,101%,74.8%,
Cc1ccc(Nc2nnc(-c3ccc(Cl)cc3)o2)c(C)c1,75.6%,6.82% (active),56.5%,56.9%,83.9%,84.8%,65.7%,
COc1cc(/C=C/c2cc(/C=C/c3ccc(O)c(OC)c3)n(C(N)=O)n2)ccc1O,-7.56% (active),-46% (active),0.998% (active),-16.4% (active),-39.2% (active),7.85% (active),3.47% (active),
O=C(NNC(=O)N1c2ccccc2C=Cc2ccccc21)c1ccc2ccccc2c1,87.4%,103%,101%,86%,103%,102%,98.6%,
CCN(CC)CCC(CNc1ccnc2cc(Cl)ccc12)c1ccccc1 (stereo not given),71%,-2.6% (active),62.3%,26.3%,28.3%,68.2%,84.1%,
O=C(NCCCNc1nccc(-n2ccc3cccnc32)n1)c1c(F)cccc1F,97.1%,105%,107%,88.4%,101%,104%,106%,
CC(C)(C)n1cc(-c2ccnc(NCCCNS(=O)(=O)c3ccc(C(F)(F)F)cc3)c2)c(-c2cccc(O)c2)n1,31.3%,32.2%,0.471% (active),1.14% (active),16.1%,-63% (active),-14.2% (active),
CCN(CC)CCC(CNc1c2ccc(Cl)cc2nc2ccc(OC)cc12)c1ccccc1 (stereo not given),-58.8% (active),-80.4% (active),-49.7% (active),-38.6% (active),-36% (active),-72% (active),-24.1% (active),
O=S(=O)(NCCCNc1nccc(-n2ccc3cccnc32)n1)c1cccc(C(F)(F)F)c1,99.6%,108%,108%,103%,105%,119%,98%,
CC(C)(C)n1cc(-c2ccnc(NCCNS(=O)(=O)c3ccc(C(F)(F)F)cc3)c2)c(-c2cccc(O)c2)n1,32.1%,63.3%,25.9%,17.3%,29.5%,-0.263% (active),41.8%,
O=C1Nc2ccc3c(c2/C1=C\c1cc2c(cc1Br)OCO2)OCO3,,-38.7% (active),7.57% (active),4.51% (active),-2.7% (active),43.6%,-6.85% (active),27.8%
CCC1=CCC[C@@]2(C)CCC[C@@]3(C)CCCC(C)(C)[C@]1([O-])[O+]32,,103%,101%,98.8%,102%,104%,110%,101%
Cc1ccc(N2CCN(C(C)C(N)=O)CC2)cc1 (stereo not given),,114%,107%,106%,98.3%,102%,112%,88.9%
NC(=S)N/N=C1\CCCC(C(F)(F)F)C1 (stereo not given),,105%,98.5%,27.3%,8.77% (active),104%,,96.3%
COP(=O)(OC)/C(=N\NS(=O)(=O)c1ccc(C)cc1)c1ccccc1,,106%,105%,88.6%,103%,102%,103%,125%
CC12CCCC(CC(=O)c3[nH]c4ccccc4c31)C2 (stereo not given),24.1%,-46.9% (active),22.2%,21.1%,22.7%,43.5%,26.7%,
Clc1ccc(-c2nc3ccccc3s2)cc1Cl,,121%,82.6%,67.8%,99%,93.9%,97.1%,97.4%
O=[N+]([O-])c1cc(S(=O)(=O)Oc2ccccc2)ccc1Cl,,19.1%,23.5%,-64.3% (active),-54.8% (active),-77.9% (active),-71.8% (active),30.2%
COc1c2occc2c(OC)c2c(=O)c(-c3cc(-c4ccc(F)cc4)c(C#N)c(N)n3)c(C)oc12,,63.1%,42.3%,13.4%,9.9% (active),69.3%,46.2%,63.7%
CC(C)(C)n1cc(-c2ccnc(NCCCNS(=O)(=O)c3ccc(F)cc3)c2)c(-c2cccc(O)c2)n1,31.2%,58.6%,8.4% (active),16.7%,32%,9.22% (active),28.2%,
O=[N+]([O-])c1ccc(/C=C/C2(CCl)OCCO2)cc1,95.1%,,86.5%,106%,61.3%,98.5%,104%,
COc1ccc2c(c1)OC1=C(C(=O)OC1)C2c1cc(OC)c2c(c1)OCO2 (stereo not given),,-22.5% (active),18.7%,15%,10%,14.9%,1.61% (active),26%
O=S(=O)(CC(O)(c1ccccc1)c1ccccc1)CC(O)(c1ccccc1)c1ccccc1,,89.9%,89.6%,80.9%,77.7%,93.1%,87.6%,102%
